Results filed as inconclusive are left out. Values without a mark were called inactive. Activity calls are given as the source filed them. Calls follow the shape of the dose curve; as a rule, active = well fitted curve in the direction sought with a large enough effect; inconclusive = small, poorly fitted or top-dose-only effect, or another doubt; inactive = no such curve, though single readings can be large; an effect the other way counts as inactive or inconclusive.
biological target: Rap guanine nucleotide exchange factor 3 (Homo sapiens) (UniProt O95398); assay: Confirmatory qHTS for antagonist of cAMP-regulated guanine nucleotide exchange factor 3 (EPAC1) (AID 1645880); conditions: EPAC1 Rap1B-BODIPY-GDP exchange, fluorescence; activity, negative = inhibition: at 115 µM (top of the series); also: nearly all actives have a fitted effect of over 55% in size;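 as to activity, negative = inhibition: plate controls were DMSO only for no effect and full effect of the ATA control for full effect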
Method in brief: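 Released BODIPY-GDP fluoresces less than Rap1-bound BODIPY-GDP; the signal is followed at 480/540 nm at 5-min intervals over 30 min, after 5 min at room temperature. Reactions contain 100 nM EPAC1, 250 nM RAP1B-BODIPY-GDP and 50 uM GDP; results are normalized to ATA and DMSO.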
Potency is read from the fitted curve at half-maximal effect.

Sequence of Rap guanine nucleotide exchange factor 3 (Homo sapiens) (O95398 whole entry, looked up): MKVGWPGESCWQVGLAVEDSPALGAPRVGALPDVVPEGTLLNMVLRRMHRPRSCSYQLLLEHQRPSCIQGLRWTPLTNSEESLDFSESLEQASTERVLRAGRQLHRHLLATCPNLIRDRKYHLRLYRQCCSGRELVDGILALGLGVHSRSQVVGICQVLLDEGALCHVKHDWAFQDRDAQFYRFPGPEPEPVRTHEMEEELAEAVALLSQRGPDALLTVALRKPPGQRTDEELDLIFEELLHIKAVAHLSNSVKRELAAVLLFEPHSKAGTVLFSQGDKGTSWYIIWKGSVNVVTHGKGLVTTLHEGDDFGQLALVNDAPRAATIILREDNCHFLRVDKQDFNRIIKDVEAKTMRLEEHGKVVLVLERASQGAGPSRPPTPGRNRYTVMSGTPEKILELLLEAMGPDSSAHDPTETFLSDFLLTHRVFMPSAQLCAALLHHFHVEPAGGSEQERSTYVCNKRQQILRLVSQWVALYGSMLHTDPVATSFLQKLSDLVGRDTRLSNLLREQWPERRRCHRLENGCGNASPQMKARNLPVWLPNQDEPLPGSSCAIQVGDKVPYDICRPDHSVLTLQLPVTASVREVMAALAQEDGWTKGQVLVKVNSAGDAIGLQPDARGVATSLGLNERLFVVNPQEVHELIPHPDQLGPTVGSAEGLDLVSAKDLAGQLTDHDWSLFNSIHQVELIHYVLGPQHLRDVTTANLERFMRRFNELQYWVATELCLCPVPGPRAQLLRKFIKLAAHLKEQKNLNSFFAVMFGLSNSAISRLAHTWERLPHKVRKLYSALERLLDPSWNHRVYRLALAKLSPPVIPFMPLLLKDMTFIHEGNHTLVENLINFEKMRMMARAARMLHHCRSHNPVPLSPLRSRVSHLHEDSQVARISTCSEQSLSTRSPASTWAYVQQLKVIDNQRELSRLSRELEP

| Compound | activity, negative = inhibition | Potency |
| --- | --- | --- |
| Nc1ccc(Oc2ncccn2)cc1 | -13.4% | – |
| COc1ccc2c(c1)C(CC(C)=O)N(c1ccc(-c3cccnc3)cc1)C(c1ccsc1)=C2 (stereo not given) | -17% | – |
| Cc1cc(C)nc(SCC(=O)c2ccc(F)c(C)c2)n1 | -22.3% | – |
| Cc1cc2oc(=O)c(CC(=O)O)c(C)c2c2occ(C(C)(C)C)c12 | -26.7% | – |
| CCCCOc1ccc(NS(=O)(=O)c2ccc(-n3cnnn3)cc2)cc1 | -21.3% | – |
| Cc1ccc(S(=O)(=O)Nc2ccccc2C(=O)Nc2nc(-c3ccc(F)cc3)cs2)cc1 | – | 42.6 µM (active) |
| Cn1c(N)c(C(=O)COC(=O)C2(c3ccc(Cl)cc3)CCCC2)c(=O)n(C)c1=O | -15.3% | – |
| CCSc1nc(-c2ccccc2)nc2c1CCCC2 | -11.9% | – |
| CC(=O)OCCNc1cc(N2CCN(C)CC2)c2noc3c2c1C(=O)c1ccccc1-3 | -31.9% | – |
| CC#C[C@@H](CC)c1ccc2ccn(C)c2c1 | -26.5% | – |
| CCSc1oc(-c2cccs2)nc1S(=O)(=O)c1ccccc1 | -30.2% | – |
| O=C(Cc1ccccc1)Nn1c(O)c(/C=C2\C=Nc3ccccc32)sc1=S | -16.1% | – |
| O=c1[nH]nc(CNc2ccc(O)cc2)c2ccccc12 | -9.3% | – |
| O=C(Cc1ccc(F)cc1)Nc1ccccc1Sc1ccccc1 | -24.8% | – |
| CN(Cc1ccnc2ccccc12)C(=O)C1CCC(=O)N(Cc2ccccc2F)C1 (stereo not given) | -7.72% | – |
| CCOC(=O)CC1C(=O)NCCN1C(=O)c1cccc(C(F)(F)F)c1 (stereo not given) | 0.437% | – |
| COc1cc(CN2C(=O)C(C)ON=C2c2cccs2)cc(OC)c1 (stereo not given) | -12.2% | – |
| CC(=O)c1ccc(NC(=O)c2ccc3c(c2)C(=O)N(c2ccccn2)C3=O)cc1 | – | 8.49 µM (active) |
| CCc1nc2ccccc2c(C(=O)NCc2ccccc2)c1C | -17.6% | – |
| COc1ccc(Br)cc1CNc1ccc(O)cc1 | -17.8% | – |

| Compound | activity, negative = inhibition | Potency |
| --- | --- | --- |
| CCC(=O)N1CCc2cc(OC)c(OC)cc2C1COc1ccc(F)cc1 (stereo not given) | -21.7% | – |
| O=C1C(O)=CC(=C(c2ccccc2)c2ccccc2)c2ccccc21 | -27.1% | – |
| CN(C)CCNC(=O)c1ccc(-c2cn3c(-c4ccc(Oc5ccccc5)cc4)cnc3cn2)cc1 | -11% | – |
| Cc1ccc(-c2nnc(Nc3ccc4c(c3)OCO4)c3ccccc23)cc1S(N)(=O)=O | – | 47.8 µM (active) |
| Cc1ccc2oc(=O)c(/C=C(\O)c3ccco3)nc2c1 | 42.7% | – |
| CC(C)NC(=O)c1sc(=S)n2c1[nH]c(=O)c1ccc(C(=O)NCCc3ccc(Cl)cc3)cc12 | – | 50.1 µM (active) |
| Cc1nc2cc(-c3ccsc3-n3c(C)ccc3C)[nH]n2c(=O)c1Cl | – | 37.9 µM (active) |
| CCC(=O)NC(c1cccs1)c1cc([N+](=O)[O-])c2cccnc2c1O (stereo not given) | – | 42.6 µM (active) |
| Cc1cc(C)c2nc(N3C(=O)C(O)=C(C(=O)c4ccco4)C3c3ccc(O)cc3)sc2c1 (stereo not given) | – | 37.9 µM (active) |
| COc1ccc2cc(/C=C3\SC(=S)NC3=O)c(N3CCOCC3)nc2c1 | – | 20 µM (active) |
| Cc1cc(Nc2ccccc2)c2c([N+](=O)[O-])ccc(C)c2n1 | -10.3% | – |
| COc1ccccc1CN(C)CC(=O)Nc1ccccc1-c1ccccc1 | -22.1% | – |
| O=S(=O)(O)c1ccc2c(c1)C(C(Cl)(Cl)Cl)OC(C(Cl)(Cl)Cl)O2 (stereo not given) | – | 31.6 µM (active) |
| CCCc1nc2c3ccccc3ccn2c1CC(C)(C)C | -28.2% | – |
| CCCCN(C(=O)c1ccc2c(c1)OCO2)c1ccccc1 | -25.5% | – |
| NC1=C(Cl)C(=O)c2ccc(S(N)(=O)=O)cc2C1=O | – | 75.7 µM (active) |
| COc1ccc(OC)c(C(=O)c2ccc(Cl)cc2)c1 | -18.5% | – |
| COc1cc(/C=C2\COC/C(=C\c3ccc(O)c(OC)c3)C2=O)ccc1O | – | 23.9 µM (active) |
| Cc1cc(C)n(Cc2ccc(C(=O)N/N=C/c3ccc(-c4ccc([N+](=O)[O-])cc4)o3)o2)n1 | – | 47.8 µM (active) |
| N#Cc1c(C(F)(F)F)cc(-c2ccccc2)nc1SCc1nc(N)nc(N2CCOCC2)n1 | -4.93% | – |

biological target: Rap guanine nucleotide exchange factor 3 (Homo sapiens) (UniProt O95398); assay: Confirmatory qHTS for agonist of cAMP-regulated guanine nucleotide exchange factor 3 (EPAC1) (AID 1645881); conditions: EPAC1 Rap1B BODIPY-GDP exchange fluorescence; series mostly up to 154 µM; activation: at the top concentration; also: nearly all actives have a fitted effect of over 75% in size;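 as to activation: EPAC1 catalysed release of BODIPY-GDP from Rap1B seen as fluorescence loss; 100% = effect of cAMP agonist control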

| Compound | activation | Potency |
| --- | --- | --- |
| Nc1ccc(Oc2ncccn2)cc1 | 16.8% | – |
| COc1ccc2c(c1)C(CC(C)=O)N(c1ccc(-c3cccnc3)cc1)C(c1ccsc1)=C2 (stereo not given) | 5.84% | – |
| Cc1cc(C)nc(SCC(=O)c2ccc(F)c(C)c2)n1 | 6.53% | – |
| Cc1cc2oc(=O)c(CC(=O)O)c(C)c2c2occ(C(C)(C)C)c12 | 3.57% | – |
| CCCCOc1ccc(NS(=O)(=O)c2ccc(-n3cnnn3)cc2)cc1 | 13.8% | – |
| Cc1ccc(S(=O)(=O)Nc2ccccc2C(=O)Nc2nc(-c3ccc(F)cc3)cs2)cc1 | -5.74% | – |
| Cn1c(N)c(C(=O)COC(=O)C2(c3ccc(Cl)cc3)CCCC2)c(=O)n(C)c1=O | 9.83% | – |
| CCSc1nc(-c2ccccc2)nc2c1CCCC2 | 1.43% | – |
| CC(=O)OCCNc1cc(N2CCN(C)CC2)c2noc3c2c1C(=O)c1ccccc1-3 | -5.04% | – |
| CC#C[C@@H](CC)c1ccc2ccn(C)c2c1 | -2.88% | – |
| CCSc1oc(-c2cccs2)nc1S(=O)(=O)c1ccccc1 | 12.8% | – |
| O=C(Cc1ccccc1)Nn1c(O)c(/C=C2\C=Nc3ccccc32)sc1=S | – | 112 µM (active) |
| O=c1[nH]nc(CNc2ccc(O)cc2)c2ccccc12 | 10.3% | – |
| O=C(Cc1ccc(F)cc1)Nc1ccccc1Sc1ccccc1 | 13.7% | – |
| CN(Cc1ccnc2ccccc12)C(=O)C1CCC(=O)N(Cc2ccccc2F)C1 (stereo not given) | 8.53% | – |
| CCOC(=O)CC1C(=O)NCCN1C(=O)c1cccc(C(F)(F)F)c1 (stereo not given) | 9.97% | – |
| COc1cc(CN2C(=O)C(C)ON=C2c2cccs2)cc(OC)c1 (stereo not given) | 18.9% | – |
| CC(=O)c1ccc(NC(=O)c2ccc3c(c2)C(=O)N(c2ccccn2)C3=O)cc1 | 4.75% | – |
| CCc1nc2ccccc2c(C(=O)NCc2ccccc2)c1C | -1.14% | – |
| COc1ccc(Br)cc1CNc1ccc(O)cc1 | 3.45% | – |

| Compound | activation | Potency |
| --- | --- | --- |
| CCC(=O)N1CCc2cc(OC)c(OC)cc2C1COc1ccc(F)cc1 (stereo not given) | 4.27% | – |
| O=C1C(O)=CC(=C(c2ccccc2)c2ccccc2)c2ccccc21 | 13.5% | – |
| CN(C)CCNC(=O)c1ccc(-c2cn3c(-c4ccc(Oc5ccccc5)cc4)cnc3cn2)cc1 | 10.4% | – |
| Cc1ccc(-c2nnc(Nc3ccc4c(c3)OCO4)c3ccccc23)cc1S(N)(=O)=O | 13.2% | – |
| Cc1ccc2oc(=O)c(/C=C(\O)c3ccco3)nc2c1 | – | 89.1 µM (active) |
| CC(C)NC(=O)c1sc(=S)n2c1[nH]c(=O)c1ccc(C(=O)NCCc3ccc(Cl)cc3)cc12 | -7.63% | – |
| Cc1nc2cc(-c3ccsc3-n3c(C)ccc3C)[nH]n2c(=O)c1Cl | 8.9% | – |
| CCC(=O)NC(c1cccs1)c1cc([N+](=O)[O-])c2cccnc2c1O (stereo not given) | 18% | – |
| Cc1cc(C)c2nc(N3C(=O)C(O)=C(C(=O)c4ccco4)C3c3ccc(O)cc3)sc2c1 (stereo not given) | -37.1% | – |
| COc1ccc2cc(/C=C3\SC(=S)NC3=O)c(N3CCOCC3)nc2c1 | -9.75% | – |
| Cc1cc(Nc2ccccc2)c2c([N+](=O)[O-])ccc(C)c2n1 | 24.9% | – |
| COc1ccccc1CN(C)CC(=O)Nc1ccccc1-c1ccccc1 | 14.5% | – |
| O=S(=O)(O)c1ccc2c(c1)C(C(Cl)(Cl)Cl)OC(C(Cl)(Cl)Cl)O2 (stereo not given) | -7.34% | – |
| CCCc1nc2c3ccccc3ccn2c1CC(C)(C)C | 0.911% | – |
| CCCCN(C(=O)c1ccc2c(c1)OCO2)c1ccccc1 | 20.8% | – |
| NC1=C(Cl)C(=O)c2ccc(S(N)(=O)=O)cc2C1=O | 4.48% | – |
| COc1ccc(OC)c(C(=O)c2ccc(Cl)cc2)c1 | 18.5% | – |
| COc1cc(/C=C2\COC/C(=C\c3ccc(O)c(OC)c3)C2=O)ccc1O | 3.24% | – |
| Cc1cc(C)n(Cc2ccc(C(=O)N/N=C/c3ccc(-c4ccc([N+](=O)[O-])cc4)o3)o2)n1 | -2.98% | – |
| N#Cc1c(C(F)(F)F)cc(-c2ccccc2)nc1SCc1nc(N)nc(N2CCOCC2)n1 | 14.9% | – |
